tim10-1 inh: growth inhibitors of tim10-1 mutant yeast, primary screen, luminescence, uHTS; S. cerevisiae tim10-1 ts strain growth, BacTiter-Glo, 24 h; inhibition, % at 20 µM; 330,000 tested, 2.2% active;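 active = inhibition of at least 40%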;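 also: mutant grown at 25 °C; 0% = DMSO wells with yeast and 100% = wells holding no yeast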
V-ATPase pHluor: regulators of yeast V-ATPase proton pumping, primary screen, pHLuorin cytosolic pH fluorescence | AID 504577, 2011 | response, % at 10 µM | S. cerevisiae | 350,000 tested, 0.37% active; in the data active = response mostly above about 7.3%, no sharp cut-off; inactive = mostly below about 5.4%; also: actives read high
TIM10 inh: growth inhibitors of isogenic TIM10 control yeast, primary screen, counter-screen for tim10-1 yeast inhibitor project, luminescence, uHTS; S. cerevisiae TIM10 strain growth, BacTiter-Glo luminescence, 24 h; AID 463195, 2010; inhibition, % at 10 µM; 330,000 tested, 1.4% active;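 active = inhibition of 40% or more at the single tested concentration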;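 also: wild-type TIM10 isogenic control strain grown at permissive 25 °C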
NALP1 yeast inh: NALP1 inflammasome inhibitors in reconstituted yeast, colorimetric, S. cerevisiae, triplicate retest; 280,000 tested, 0.61% active; AID 2071, 2009; S. cerevisiae NALP1/ASC/caspase-1 growth, X-gal OD620, 72 h; inhibition, % at 10 µM; in the data active = inhibition mostly above about 24%, no sharp cut-off; inactive = mostly below about 32%
tim23-1 inh: growth inhibitors of tim23-1 mutant yeast, primary screen, luminescence, uHTS; 330,000 tested, 1.3% active; S. cerevisiae tim23-1 growth, BacTiter-Glo luminescence, 24 h; AID 463212, 2010; inhibition, % at 20 µM;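 active = growth inhibition of the mutant yeast at or above 50%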;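 also: temperature-sensitive mutant grown at 25 °C; plate controls were DMSO-treated mutant yeast for no effect and medium wells lacking yeast for full effect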
NLRP3 yeast inh: NALP3 inflammasome inhibitors in reconstituted yeast, primary screen, luminescence, uHTS; Yeast reconstituted NLRP3/ASC/caspase-1, beta-gal luminescence, 24 h; inhibition, % at 10 µM; 330,000 tested, 0.39% active; AID 2825, 2010;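 active = inhibition of 50% or more; inactive = inhibition below 50%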;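 also: plate controls were induced DMSO wells for no effect and uninduced yeast grown without galactose for full effect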
tim10-1 confirm: growth inhibitors of tim10-1 mutant yeast, confirmation, single concentration, luminescence, S. cerevisiae; shares compounds with tim10-1 inh; S. cerevisiae tim10-1 ts strain growth, BacTiter-Glo, 24 h; inhibition, % at 20 µM; 7,400 tested, 56% active;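 active = inhibition of yeast growth at or above a set limit in either of two repeat tests at 20 µM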;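 also: tim10-1 mutant grown at permissive 25 °C to find synthetic lethal compounds; 0% = DMSO yeast wells and 100% = medium wells without yeast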
TIM10 conf: growth inhibitors of wild-type TIM10 yeast, confirmation, counter-screen for tim10-1 synthetic lethality project, single concentration, luminescence, S. cerevisiae. shares compounds with TIM10 inh. S. cerevisiae tim10 strain growth, BacTiter-Glo luminescence, 24 h. inhibition, % at 10 µM. 4,600 tested, 63% active. AID 463215, 2010;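 active = inhibition of yeast growth at or above a set limit in either of two replicates at 10 µM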;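 also: this counterscreen used the strain with wild-type TIM10; 0% = yeast with DMSO and 100% = medium wells lacking yeast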
tim23-1 conf: tim23-1 mutant yeast growth inhibitors, confirmation, luminescence, single concentration | shares compounds with tim23-1 inh | S. cerevisiae tim23-1 growth, BacTiter-Glo luminescence, 24 h | AID 463218, 2010 | 4,400 tested, 83% active | inhibition, % at 20 µM;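 active = inhibition above about 39% in either of two replicate wells at 20 µM, limit read from the data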;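 also: temperature-sensitive tim23-1 mutant grown at 25 °C; 0% = DMSO wells with yeast and 100% = medium wells without yeast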
* = called active by the depositor; . = no result shown. In the library only some 4.2% were active in any assay of this set; here they are far more common.

SMILES	tim10-1 inh	V-ATPase pHluor	TIM10 inh	NALP1 yeast inh	tim23-1 inh	NLRP3 yeast inh	tim10-1 confirm	TIM10 conf	tim23-1 conf
CC1CC(C)CN(S(=O)(=O)c2ccc(C(=O)N3CCCC3)cc2)C1 (centres undefined)	10.5	0.7	3.2	3.6	8.4	8.3	.	.	.
NNC(=O)c1cc2c(s1)-c1cc(Cl)ccc1SC2	56.9*	-5.1	26.8	.	54.8*	8.9	43.8*	.	49.2*
COc1ccc(C(C[N+](=O)[O-])c2c(-c3ccccc3)cc3ccccn23)c(OC)c1 (centres undefined)	70.0*	2.6	59.5*	-0.2	73.2*	12.6	67.3*	67.0*	91.2*
O=c1c2ccccc2oc2ccc(-c3ccc4[nH]ccc4c3)cc12	42.1*	1.1	41.1*	.	62.2*	43.8	38.9*	66.2*	73.7*
CC(C)c1cc(C(=O)NNC(=S)NCc2ccco2)c(O)c(C(C)C)c1	55.3*	1.9	57.0*	-1.6	54.3*	8.2	56.9*	6.6	65.8*
CCCN(CC1CC1)C(=S)NC(=O)c1cc(Br)ccc1Cl	60.4*	-5.9	52.1*	.	57.2*	19.8	36.9*	50.7*	51.5*
Clc1ccc(/C=C/c2nc3ccccc3[nH]2)c(Cl)c1	41.1*	3.3	49.9*	4.1	62.1*	11.3	41.0*	32.5*	75.8*
O=C(COc1ccc(-n2cnnn2)cc1)Nc1ccc(Br)cc1F	-10.1	-2.6	1.4	.	-0.1	14.1	.	.	.
C=CCN(c1ccccc1)S(=O)(=O)c1cccc(C(=O)NCc2ccco2)c1	-1.8	0.1	-6.2	.	12.1	15.3	.	.	.
O=C1c2ccc([N+](=O)[O-])cc2S(=O)(=O)N1Cc1ccccc1	72.2*	2.8	52.7*	1.2	75.8*	9.7	69.0*	42.8*	85.5*
O=C(/C=C/c1ccccn1)c1cc(Br)ccc1O	69.8*	-0.1	72.4*	29.1	78.1*	18.3	62.0*	67.9*	75.4*
Cc1cc2n(n1)C(c1ccco1)Nc1ccccc1-2 (centres undefined)	14.9	-1.5	6.7	28.3	21.3	11.3	.	.	.
Cc1ccccc1NC(=O)/C(C#N)=C/c1ccccc1C(F)(F)F	58.3*	0.5	55.9*	9.8	56.0*	17.8	56.5*	4.7	58.0*
O=C(ON=C1CCN(c2ccc([N+](=O)[O-])cc2)CC1)c1ccccc1	47.5*	2.3	52.1*	-19.9	63.9*	13.8	23.8	59.8*	60.5*
Cc1ccc2nc(N3CCN(C=O)CC3)nc(-c3ccccc3)c2c1	43.1*	3.7	28.7	-22.9	59.9*	34.3	9.8	.	42.5*
COc1ccc(C(=O)/C=C/c2cccs2)c(OC(=O)N2CCOCC2)c1	49.6*	1.3	52.1*	30.6	50.6*	0.2	33.6*	39.5*	42.1*
CCc1c(C)nc(SC/C=C/c2ccccc2)[nH]c1=O	7.9	0.0	2.1	11.0	4.7	1.5	.	.	.
CCOc1ccc(/C=N/NC(=O)c2[nH]ncc2Br)c(O)c1	52.3*	-3.1	59.1*	14.9	78.0*	30.9	30.1*	37.2*	78.3*
O=C(CSc1cn[nH]n1)Nc1ccccc1C(F)(F)F	11.1	3.5	-13.8	25.6	16.0	12.6	.	.	.
N#CCSc1nnc(-c2cccnc2)n1-c1ccccc1	-7.7	-2.4	12.8	24.2	10.1	18.9	.	.	.
CC(=O)c1cccc(NC(=O)CCC(=O)c2ccc(F)cc2)c1	33.0	1.3	7.7	16.3	16.4	13.3	.	.	.
CN(C)S(=O)(=O)c1ccc(C(=O)OC2CCOC2=O)cc1 (centres undefined)	10.8	4.4	-7.2	9.2	4.8	2.4	.	.	.
CCOC(=O)COc1c(OC)cc(Cl)cc1C1NC(=O)NC(C)=C1C(C)=O (centres undefined)	0.4	2.0	-3.1	-7.9	15.4	3.5	.	.	.
O=C(OCc1csc(Nc2ccccc2)n1)c1ccc(Cl)cc1	46.6*	-0.8	58.1*	44.3	61.4*	0.2	25.4	41.3*	44.3*
O=C(NC(=O)c1ccccc1F)OCc1ccc(Cl)cc1Cl	46.1*	-2.5	17.5	6.2	50.2*	38.7	27.0	.	44.5*
SMILES	tim10-1 inh	V-ATPase pHluor	TIM10 inh	NALP1 yeast inh	tim23-1 inh	NLRP3 yeast inh	tim10-1 confirm	TIM10 conf	tim23-1 conf
Cc1ccc(C(OCC(O)CNC(C)c2ccccc2)c2ccccc2)cc1 (centres undefined)	62.3*	-2.2	58.6*	14.6	53.9*	20.7	60.5*	52.4*	39.4*
N/C(=N\OC(=O)c1ccc2c(c1)OCO2)c1cccc(Br)c1	67.9*	5.5	92.5*	-0.6	78.2*	15.3	48.2*	95.8*	87.8*
COc1ccc(Cl)cc1NC(=O)CN(C)CC(=O)NCc1cccs1	-4.2	-3.5	-4.4	.	-0.4	10.9	.	.	.
N/C(=N\OC(=O)c1ccccc1)c1cccnc1	13.6	3.1	-2.9	-9.7	8.1	-3.7	.	.	.
COCCn1nnnc1C(C(C)C)N1CCCC(C)C1 (centres undefined)	16.4	8.8	14.2	-4.6	23.8	3.4	.	.	.
O=S(=O)(c1cccc(Cl)c1)N1CCN(S(=O)(=O)c2ccc3c(c2)OCCO3)CC1	-7.7	-1.7	-19.6	.	-13.2	16.4	.	.	.
O=C(COC(=O)C1CCN(c2ccc(C(F)(F)F)cn2)CC1)Nc1ccc(Cl)cc1	43.3*	2.4	18.8	.	55.8*	19.4	46.1*	.	59.6*
COc1ccc(C2CC(=O)Oc3cc(O)cc(O)c32)cc1 (centres undefined)	10.1	6.4	1.9	-2.3	15.5	19.1	.	.	.
COc1cc(NC(=O)c2ccc([N+](=O)[O-])o2)ccc1NC(=O)c1cccs1	45.5*	18.4	31.6	12.0	59.3*	24.9	38.8*	.	-14.3
COc1ccc(OCCC(=O)OCC(=O)Nc2cccc(Br)c2)cc1	20.1	5.5	8.1	27.6	21.1	0.1	.	.	.
Cc1ccc(NC(=O)CN2C(=O)S/C(=C/c3ccncc3)C2=O)cc1	44.6*	-0.7	41.8*	7.6	56.2*	16.3	42.2*	42.8*	51.2*
Cc1ccc2c(CC(=O)NCC3(N4CCOCC4)CCCCC3)coc2c1C	13.8	4.1	13.8	.	22.8	21.3	.	.	.
CC(Sc1n[nH]c(N)n1)C(=O)C12CC3CC(CC(C3)C1)C2 (centres undefined)	3.5	0.5	0.1	16.0	11.6	-4.9	.	.	.

From PubChem
